Sampled rows, rich in hits. Any-hit rate of the full collection: about 13%.
Pf growth 48h = P. falciparum growth inhibition at 48 hours (one generation); Potency, µM (titrated, usually from 28.7 µM), for the others: at the highest dose activity change, negative = inhibition, usual class: inhibitors; actives 5.9% (n = 310,000); P. falciparum luciferase growth in erythrocytes, 48 h; note: potency is the fitted concentration of half-maximal effect
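Compounds are pin-transferred into medium, infected erythrocytes (2% hematocrit, 0.1% parasitemia final) are added, and plates sit one parasite generation at 37 C in 5% CO2. Detection reagent is then added and luminescence measured.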
Pf growth 96h = inhibits malaria parasite growth, 96 h. P. falciparum luciferase reporter growth, 96 h. Potency, µM (highest dose often 28.7 µM), for inactives: top-dose activity change, negative = inhibition, usual class: inhibitors. actives 6.9% (n = 320,000); note: potency is the fitted concentration of half-maximal effect
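Parasite growth measured via integrated firefly luciferase reporter in P. falciparum. Infected erythrocytes at 2% hematocrit, 0.05% parasitemia final were treated 96 hours at 37 C under 5% CO2, and luminescence was read.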
HCMV inh = inhibitors of human cytomegalovirus; AID 1259415; actives 4.5% (n = 410,000); HFF cells, HCMV-luciferase reporter, 72 h; hits give low values; activity change, negative = inhibition, % at 57.5 µM; in the data active = activity change below about -60%; inconclusive = no clear call, values can overlap the other calls; inactive = above about -39%
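Steps: HFFs plated, 16 h 37C; compounds added; HCMV-luciferase added to MOI 1 PFU/cell; 72 h 37C; OneGlo reagent, 5 min room temperature; luminescence read, normalized to controls.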
HCV inh = inhibitors of hepatitis C virus infection | Huh7.5.1 HCVcc-Cre infection, luciferase reporter, 44 h | actives 3.4% (n = 340,000) | Potency, µM (highest dose often 41.8 µM), for inactives: at the highest dose activity change, negative = inhibition, usual class: inhibitors; note: potency is the fitted concentration of half-maximal effect
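Whole-lifecycle infectious HCVcc-Cre system; cells 1,000/well, compound then virus (~0.5 moi) added 4 h after plating, 44 h culture. Luciferase read 15 sec following 15 min substrate incubation, room temp.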
* = called active by the depositor; [ ] = remark or other dose. Unless noted, calls come from the whole dose curve; as a rule, active = well fitted inhibition curve with a large enough effect; inconclusive = small, poorly fitted or top-dose-only effect, or another doubt; inactive = no such curve, though single readings can be large or run the other way. % is set by controls: 0 for no effect and ±100 for the full control effect.

O=C(Cn1ncc(Cl)c(Cl)c1=O)NC1CCCCC1 was read as Pf growth 48h -23.9%, Pf growth 96h inconclusive, HCMV inh 0.0 and HCV inh 2.82µM*.
`O=C(Nc1ccc2c(c1)OCO2)c1ccccn1` gave Pf growth 48h 259.2%, Pf growth 96h 414.1%, HCMV inh 58.2 and HCV inh -7.2%.
For COc1ccc(C(C(=O)NCC2CCCO2)N(C(=O)c2snc(C(N)=O)c2N)c2ccccc2C)cc1OC (configuration not stated) the results were Pf growth 48h 11.7µM*, Pf growth 96h 34.0%, HCMV inh -32.3 and HCV inh -17.6%.
Cc1ccc(N(C)C2=NC(=O)CS2)cc1Cl was read as Pf growth 48h 2.08µM*, Pf growth 96h inconclusive, HCMV inh 6.6 and HCV inh 33.3%.
`CC(=O)c1ccc(NC(=O)Cn2c(=O)oc3cc(S(=O)(=O)N4CCCCC4)ccc32)cc1` gave HCMV inh 5.5.
For CCOC(=O)C1CCN(C(=O)Cn2nc(CC)n3c(cc4sccc43)c2=O)CC1 the results were HCMV inh -26.1.
COc1ccc(S(=O)(=O)N(C)C)cc1NC(C)C(=O)Nc1cccc(C#N)c1 (configuration not stated) was read as Pf growth 48h 2.94µM*, Pf growth 96h inconclusive, HCMV inh 10.1 and HCV inh -6.9%.
For C=C1c2cc3c(cc2NC(=S)N1Cc1ccccc1)OCO3 the results were Pf growth 48h 11.7µM*, Pf growth 96h inconclusive, HCMV inh -33.2 and HCV inh inconclusive.
For N=c1n(CCN2CCOCC2)c2ccccc2n1CC(O)COc1ccccc1 (configuration not stated) the results were Pf growth 48h -13.5%, Pf growth 96h 18.9%, HCMV inh 27.7 and HCV inh 0.3%.
Screening CCCCOC(=O)CSCC(=O)N1N=C(c2cccs2)CC1c1ccc(F)cc1 (configuration not stated) returned Pf growth 48h -10.6%, Pf growth 96h 28.9%, HCMV inh -18.0 and HCV inh 16.1%.
Brc1cccc(CNc2nc3ccccc3n2CCN2CCCCC2)c1 was read as Pf growth 48h inconclusive, Pf growth 96h 11.7µM*, HCMV inh inconclusive and HCV inh inconclusive.
For COc1ccc(NC(=O)c2ccc3c(=O)n4nc(Nc5ccccc5C)sc4nc3c2)cc1Cl the results were HCMV inh 2.0.
For Cc1ccc(NC(=O)Nc2nc3ccccc3s2)cc1NC(=O)Nc1nc2ccccc2s1 the results were Pf growth 48h 2.08µM*, Pf growth 96h 2.62µM*, HCMV inh -74.3* and HCV inh 14.1µM*.
COc1cc(N2CCC(O)CC2)ccc1Nc1cc(Nc2ccccc2S(=O)(=O)C(C)C)c2cc[nH]c2n1 was read as HCMV inh -35.8.
FC(F)(F)c1cc(-c2ccccc2)nc(-n2cc(Cl)cn2)n1 was read as Pf growth 48h inconclusive, Pf growth 96h inconclusive, HCMV inh -60.1* and HCV inh inconclusive.
For CCNC(=O)C1CCN(c2nnc(C)c3c(C)n(-c4ccc(OC)cc4)nc23)CC1 the results were HCMV inh 1.1.
For O=C(c1ccc(NC2=NC3CS(=O)(=O)CC3S2)cc1)N1CCN(C(=O)c2ccco2)CC1 (configuration not stated) the results were Pf growth 48h 5.4%, Pf growth 96h 12.4%, HCMV inh 75.2 and HCV inh -9.2%[8.37 µM].
`CCN(CC)CCNC(=S)Nc1ccc2nc(N3CCN(CC)CC3)cc(C)c2c1` gave Pf growth 48h 11.7µM*, Pf growth 96h -15.7%, HCMV inh inconclusive and HCV inh inconclusive.
`Cc1occc1C(=O)O/N=C(\N)c1ccccc1` gave Pf growth 48h -25.6%, Pf growth 96h 11.7µM*, HCMV inh 25.4 and HCV inh 7.1%.
For CCCCCCC(=O)Nc1nc(C)c(-c2csc(Nc3cc(OC)ccc3OC)n2)s1 the results were Pf growth 48h 7.38µM*, Pf growth 96h 7.38µM*, HCMV inh 2.7 and HCV inh -8.8%.
For Cc1cccc(N2CCN(S(=O)(=O)c3c(C(=O)N4CCC(C)CC4)c(C)n(C)c3C)CC2)c1C the results were HCMV inh 1.0.
`CNC(=O)Cn1c(=O)c2cccn2c2ccc(F)cc21` gave HCMV inh 64.1.
Cc1ccc2c(c1)cc(C(=O)Nc1ccccc1C)n2C was read as HCMV inh 38.0.
Screening Cc1cc2c(cc1S(=O)(=O)NCc1ccc(N(C)C)cc1)OCC(=O)N2 returned Pf growth 48h -16.4%, Pf growth 96h inconclusive, HCMV inh 11.8 and HCV inh -10.9%.
`COc1cc(-c2cc(C(=O)N3CCN(c4ccccn4)CC3)c3ccccc3n2)cc(OC)c1OC` gave Pf growth 48h inconclusive, Pf growth 96h 47.2%, HCMV inh 40.2 and HCV inh 12.6µM*.
CCc1ccc2oc(C(=O)N3CCN(c4ccc(OC)cc4)CC3)cc(=O)c2c1 was read as Pf growth 48h 30.3%, Pf growth 96h -13.9%, HCMV inh -62.6* and HCV inh inconclusive.
For Cc1ccc(C2=Nc3ccccc3NC(c3ccncc3)=N2)cc1 the results were HCMV inh -32.0.
Screening CCOc1cc(CNc2ccc(N(C)C)cc2)cc(Br)c1OCC(=O)NC(C)(C)C returned Pf growth 48h 0.657µM*, Pf growth 96h inconclusive, HCMV inh -18.2 and HCV inh 11.2µM*.
Cc1c(NC(=O)c2ccc(Cl)cc2)cc(C(C)C)c(O)c1S(=O)(=O)c1ccc(Cl)cc1 was read as HCMV inh -10.3.
Screening Cn1c(=O)n(C)c2cc(N3CCCCC3)c(NC(=O)c3ccc(C(C)(C)C)cc3)cc21 returned HCMV inh 3.5.
For Cc1ccccc1C(=O)N1CCN(c2ccc(NC(=S)NC(=O)c3ccco3)cc2)CC1 the results were Pf growth 48h inconclusive, Pf growth 96h -27.2%, HCMV inh -87.4* and HCV inh 6.1%.
Cc1ccccc1Cn1cnc2c(NS(C)(=O)=O)c(C)c(C)cc21 was read as Pf growth 48h inconclusive, Pf growth 96h inconclusive, HCMV inh 10.5 and HCV inh inconclusive.
OCCNCc1cc(Br)ccc1OCc1ccccc1 was read as Pf growth 48h -29.2%, Pf growth 96h -8.6%, HCMV inh -67.6* and HCV inh -16.5%.
`COc1ccc(OC)c(CNC(=O)C2CCN(S(=O)(=O)c3ccc4[nH]c(=O)oc4c3)CC2)c1` gave HCMV inh 13.2.
